Screens from PubChem BioAssay.
Hits are enriched below; roughly 13% of the tested compounds scored in any of these assays.
Lassa entry inh – qHTS for Inhibitors of binding or entry into cells for Lassa Virus; Potency, µM (doses to about 37.9 µM), inactives show at the highest dose activity change, negative = inhibition, usual class: inhibitors; hit rate 1.2% among 300,000; AID 540256, 2011; Lassa virus pseudotype entry inhibition, cell reporter; calls by dose curve; tested in HEK293 cells; note: potency is the fitted concentration of half-maximal effect; % is set by controls: 0 for no effect and ±100 for the full control effect; nearly all actives have a fitted effect of over 50% in size
Marburg entry inh – qHTS for inhibitors of binding or entry into cells for Marburg Virus; Marburg virus pseudotyped entry inhibition, cell reporter; Potency, µM (doses to about 37.8 µM), for the others: top-dose activity change, negative = inhibition, actives largely listed as inhibitors; hit rate 1.8% among 300,000; calls by dose curve; tested in HEK293 cells; note: potency is the fitted concentration of half-maximal effect; % is set by controls: 0 for no effect and ±100 for the full control effect
FMDV inh – High Throughput Screening for Foot and Mouth Disease Virus Antivirals | Potency, µM (titrated, usually from 57.9 µM), for inactives: at the highest dose activity change, negative = inhibition, hits mostly inhibitors | FMDV antiviral cell-based qHTS | AID 1159524, 2015 | hit rate 1.2% among 410,000; calls by dose curve; tested in HEK293T cells; note: read-out not given here; potency is the fitted concentration of half-maximal effect; % is set by controls: 0 for no effect and ±100 for the full control effect; nearly all actives have a fitted effect of over 45% in size
Shiga toxin inh – A qHTS for Small Molecule Inhibitors of Shiga Toxin | Vero cells, Shiga toxin protein synthesis inhibition reporter | hit rate 9.2% among 290,000 | inhibition, % at 38.7 µM; in the data active = inhibition mostly above about 28%, no sharp cut-off; inactive = mostly below about 43%; note: 0% is about no effect
Cycloheximide cs – Cycloheximide Counterscreen for Small Molecule Inhibitors of Shiga Toxin | cell reporter, cycloheximide protein synthesis inhibition counterscreen | max response, % | hit rate 12% among 300,000 | AID 2314, 2010; in the data active = max response mostly above about 13%, no sharp cut-off; inactive = mostly below about 14%; note: read at 38.3 µM for the half of the compounds with a filed dose; 0% is about no effect
HCV inh – qHTS Assay for Inhibitors of Hepatitis C Virus (HCV) | Huh7.5.1 HCVcc-Cre infection, luciferase reporter, 44 h | Potency, µM (titrated, usually from 41.8 µM), for the others: at the top dose activity change, negative = inhibition, most hits filed as inhibitors | hit rate 3.4% among 340,000 | AID 651820, 2012; active = well fitted inhibition curve with a large enough effect; inconclusive = small, poorly fitted or top-dose-only effect, or another doubt; inactive = no such curve, though single readings can be large or run the other way; note: potency is the fitted concentration of half-maximal effect; % is set by controls: 0 for no effect and ±100 for the full control effect
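Cells (1,000/well) were plated 4 h before compound, then infected with HCVcc-Cre virus (~0.5 moi). After 44 h further culture, infection was read as luciferase luminescence following a 15 min substrate incubation at room temperature.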
* marks the source's active call; other numbers are inactive results; ? = inconclusive; nt = not tested or not shown; + = active, no number; [ ] = dose if it differs, or a comment.

SMILES	Lassa entry inh	Marburg entry inh	FMDV inh	Shiga toxin inh	Cycloheximide cs	HCV inh
CCN1C(=O)C(Cc2nc3ccccc3c(=O)n2-c2ccc(OC)cc2)c2ccccc21 (configuration not stated)	1%[46.1 µM]	-4%[46.1 µM]	-19%	nt	nt	nt
CCn1c(=O)cc(OCC(=O)N2CCN(c3ccc(C)cc3)C(C)C2)c2ccccc21 (configuration not stated)	?	?	35µM*	nt	nt	nt
O=C(CN1CCN(Cc2ccccc2)CC1)Nc1nnc(C(F)(F)F)s1	nt	nt	-17%	nt	8	7%
CC(C)CN(C(=O)CN1CCN(S(=O)(=O)c2ccc3ccccc3c2)CC1)c1c(N)n(CC(C)C)c(=O)[nH]c1=O	1%	17%	-12%	-4	-4	5%
Cn1c(/C(C#N)=C/C2CC=CCC2)nc2ccccc21 (configuration not stated)	-22%	-28%	nt	-7	9	5%
COc1cccc2c(=O)c(C(=O)NCCc3ccccc3)c[nH]c12	nt	nt	72%	nt	nt	-7%
CC(NC(=O)c1cc(Br)ccc1Cl)c1ccccc1 (configuration not stated)	-15%[46.1 µM]	?	-9%	-23	3	-13%
Cc1cccc(-c2nc(CN3CCCC(C(=O)NC4CCCCC4)C3)c(C)o2)c1 (configuration not stated)	-18%	?	?	-12	2	32µM*
O=C(NCc1ccc2c(c1)OCO2)NC12CC3CC(CC(C3)C1)C2	?	-18%	-9%	-2	11	-31%
CSc1ccccc1NC(=O)c1cnc2scc(C)n2c1=O	nt	nt	48%	28*	25*	-9%
COC(=O)/C(=C\C(=O)c1ccc([N+](=O)[O-])cc1)Nc1ccc(OC)cc1	5%	7%[46.1 µM]	3%	-9	2	3%
COc1cccc(-c2nc(CS(=O)(=O)CC(=O)Nc3cc(F)ccc3F)c(C)o2)c1	-29%[46.1 µM]	?	-19%	-10	2	?
COc1ccc(Nc2cc(Cl)nc(N)n2)cc1	13%[46.1 µM]	-29%[46.1 µM]	14%	36	29*	9%
C=CCNCCCCOc1ccc(Br)cc1C	0%	?	-16%	15	-5	-26%
COc1cccc(NC(=S)NN=C2CCCCCC2)c1	-29%	-5%[46.1 µM]	44%	53*	26*	-7%
Cn1c(NC(=O)Cc2cccs2)cc(=O)n(C)c1=O	nt	nt	-13%	-8	1	4%
O=C(c1ccc(Cl)cc1Cl)N1CCSCC1	27%	20%	-24%	21	-1	22%
CCOC(=O)c1sc(-c2ccccn2)nc1C	17%	?	68%	112*	45*	19%
Clc1ccc(OCCSc2ncccn2)c2ccccc12	22%	13%	1%	91*	39*	?
COc1cccc2c(=O)c(C(=O)NCc3cccs3)c[nH]c12	?	8%	4%	76*	53*	5%
O=C(N/N=C/c1cc(Cl)c(O)c(Cl)c1)c1cc2c(ccc3ccccc32)o1	nt	nt	-3%	158	37*	-5%
CCC1CCCCN1CCCn1c(=S)[nH]c2ccccc2c1=O (configuration not stated)	-4%	-9%	-13%	-26	-4	-16%
O=C(Nc1ccccc1Cl)c1cc(S(=O)(=O)N2CCOCC2)cs1	3%	20%	-16%	18	4	9%
CCCCC(CC)COC(=O)c1ccccc1C(=O)OCC(CC)CCCC (configuration not stated)	nt	nt	-10%	nt	nt	5.6µM*
COc1ccc(N2CC(C(=O)N3CCc4ccccc43)CC2=O)cc1 (configuration not stated)	11%	16%	2%	nt	nt	-3%
SMILES	Lassa entry inh	Marburg entry inh	FMDV inh	Shiga toxin inh	Cycloheximide cs	HCV inh
CCOC(=O)Cn1nnc2c(sc3nc4c(c(-c5ccc(Cl)cc5)c32)CCC4)c1=O	?	?	0%	-3	-2	12%
CCc1cc2c(cc3c(=O)n(CC(=O)NCCCN4CC(C)CC(C)C4)ncn32)s1 (configuration not stated)	nt	2%	-7%	-14	-9	1%
CN(CCc1ccccn1)c1ncnc2[nH]ncc12	-1%	?	40%	33*	19	1%
COc1ccc(-c2cc(=O)c3ccccc3s2)cc1	-10%	?	nt	93*	29*	?
O=C(CNC(=S)NC(=O)c1ccccc1Br)c1ccccc1	9%	-18%[46.1 µM]	1%	18	15	17%
COc1cc(C2Nc3ccccc3C(=O)N2c2ccccc2)ccc1O (configuration not stated)	18%	?	41%	123*	47*	8%
COc1ccc(NC(=O)CSc2nnc(CNc3ccc(C)cc3)n2C)cc1	4%[46.1 µM]	2%[46.1 µM]	-3%	18	13	0%
Cc1ccc(-c2cc(C(=O)N/N=C/c3ccoc3)c3ccccc3n2)cc1	nt	nt	23%	-4	19	-9%
CC(=O)Nc1ccc(C(=O)OCCc2ccccc2)cc1	14%[46.1 µM]	2%[46.1 µM]	26%	64*	42*	1%
CC(C)NC(=O)c1ccc(S(=O)(=O)N(C)C)cc1	11%[46.1 µM]	-3%[46.1 µM]	-2%	-1	-3	-1%
CCc1cc[n+](-c2nc3ccccc3nc2C(=C=[N-])C#N)cc1	-21%	22%	12%	-11	-2	13%
c1ccc(N2CCN(c3nc(NCc4ccco4)c4ccccc4n3)CC2)cc1	?	?	28µM*	26	10	1µM*
Cc1ccc(-c2nnc(Cc3ccc([N+](=O)[O-])cc3)o2)cc1	nt	nt	4%	69*	56*	-19%
Cc1ccc(CNC(=O)CCCc2nnc3n(CC(C)C)c(=O)c4sccc4n23)cc1	23%[46.1 µM]	nt	-16%	nt	nt	nt
CCCCC(=O)Nc1ccc(NC(=S)NC(=O)c2cccs2)cc1OC	-3%	19%	6%	24	3	?
N#C/C(=N\Nc1cccc(F)c1)C(=O)C1CC1	nt	nt	-16%	14	2	8%
COc1ccc(-c2c(C)nn3c(N4CCCCCC4)cc(C)nc23)cc1OC	-12%[46.1 µM]	?	-43%	-11	-5	11µM*
Cc1cccc(C(=O)NCCCNC(=O)c2ccccn2)c1	3%[46.1 µM]	2%[46.1 µM]	-11%	-7	6	22%
CC1CCc2nc(NC(=O)C3COc4ccccc4O3)sc2C1 (configuration not stated)	nt	nt	16µM*	11	19	?
Cc1ccc(NC2CCCN(C(=O)C3CCCCC3)C2)cc1C (configuration not stated)	nt	nt	-12%	-7	5	-11%
O=c1c2c(nc3c(-c4cccc(Br)c4)c[nH]n13)CCCC2	2%	6%	-7%	-4	11	6.3µM*
C#CCN(C[C@@H]1[C@@H](OC(=O)NCc2ccccc2F)[C@@H](OC(=O)NCc2ccccc2F)Cn2c(=O)ccc(=O)n21)S(=O)(=O)c1ccc(C)cc1	nt	nt	14µM*	nt	nt	nt
